Assay results published in PubChem BioAssay (NCI).
Compounds without any hit were thinned out: in the full panel of roughly 83,000, 20% have a hit.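 Single-concentration screen, 48 h exposure, 96-well plates. Endpoint: percent growth. Below 10 = active.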 Calls of active or inactive are those of the source.

tested on: MDA-MB-468 breast; experiment: NCI-60 one-dose screen, 48 h (100 = growth as untreated, 0 = no growth, -100 = all killed); details: 10 µM unless noted

| SMILES | growth |
| --- | --- |
| COc1cccc2c1O/C(=C\c1c([N+](=O)[O-])ncn1C)C2=O | 101% (inactive) |
| COc1ccc(C2NC(=O)C(C#N)c3c2sc2c(F)cccc32)cc1 (stereo not given) | 33.7% (inactive) |
| O=C(Nc1ccccc1)Nc1nc2ccc([N+](=O)[O-])cc2s1 | -22.6% (active) |
| Cl/C(=N\Nc1ccccc1)c1ccccc1 | 79% (inactive) |
| CC1=CSC2=NC(c3ccc(Cl)c(Cl)c3)=CC(c3ccc(Cl)cc3)N12 (stereo not given) | -61.3% (active) |
| O=C(NN(C(=O)c1ccccc1)c1cccs1)c1ccccc1 | 103% (inactive) |
| O=C(Oc1ccc2c(c1)sc1nc(-c3ccccc3)[nH]c(=O)c12)C(F)(F)F | 37.9% (inactive) |
| C=C(C)[C@@H]1CC[C@]2(CN)CC[C@]3(C)[C@H](CC[C@@H]4[C@@]5(C)CCCNC(C)(C)[C@@H]5CC[C@]43C)[C@@H]12 | -65.5% (active) |
| COc1ccc2c(c1)OC(N)=C(C#N)C2c1ccc(F)c(F)c1 (stereo not given) | -24.4% (active) |
| O=C(O)CN1C(=O)CCC1=O | 108% (inactive) |
| COc1cccc(/C=C/C(=O)c2cc3c(N)c(C(=O)Nc4ccccc4C)sc3nc2C)c1 | 16.7% (inactive) |
| COc1ccc(\C=N/N=C(N)/C(N)=N\N=C/c2ccc(OC)cc2)cc1 | 95.7% (inactive) |
| c1ccc(-c2nc(N3CCOCC3)c3c4c(sc3n2)CCCCCC4)nc1 | 57.4% (inactive) |
| CN1C(=O)N(C)C2C1NN=c1s/c(=C\c3ccc(C(F)(F)F)cc3)c(=O)n12 (stereo not given) | -2.71% (active) |
| CC(C)=CCc1cc(O)cc2c1OC(C=C(C)C)C1=C2C(=O)C2=C(C1=O)S(=O)(=O)CCN2 (stereo not given) | -31.2% (active) |
| N[C@H]1CCC[C@@H]1NCCCCN1C(=O)c2cccc3cc([N+](=O)[O-])cc(c23)C1=O | 38.8% (inactive) |
| CCCCCCCCCCC/C=C\C[C@H](O)C/C=C1/C(=O)C=C[C@@H]1C/C=C\CCCC(=O)OC | -46.3% (active) |
| Cc1cc(Cl)nc(N(CCCNc2ccnc3cc(Cl)ccc23)Cc2ccco2)n1 | 0.466% (active) |
| CCN(CC)CC#CCOC(=O)[C@]1(C)CCC[C@@]2(C)[C@H]1CC(C=O)=C1C=C(C(C)C)CC[C@@H]12 | 41.5% (inactive) |
| C/C=C/[C@@H]1C=C[C@@H]2C[C@H](C)CC[C@H]2[C@]1(C)/C(O)=C1/C(=O)[C@H](CO)N(C)C1=O | 65.5% (inactive) |

| SMILES | growth |
| --- | --- |
| CC[N+](CC)=c1sc2c(s1)C(c1ccc(Cl)cc1)Oc1ccc(Cl)cc1-2 (stereo not given) | -4.17% (active) |
| COc1ccc(Cl)cc1NC(=O)c1cc2c(n1C)-c1nc(NC(=O)C(C)(C)C)sc1CC2 | 96.7% (inactive) |
| CC(=O)c1ccc2c(c1)CCc1ccccc1-2 | 94.9% (inactive) |
| N#Cc1cc(-c2ccnc(Nc3ccc(NC(=O)CCl)cc3)n2)ccc1N1CCCC1 | -45.9% (active) |
| Cc1ccc(/C=C(\C#N)n2nnc3cc(F)c(F)cc32)cc1 | 17.3% (inactive) |
| Cc1cc(O)ccc1Sc1ccccc1[N+](=O)[O-] | 95.3% (inactive) |
| O=S(=O)(NCCCNc1cc(-c2cn(-c3ccccc3)nc2-c2cccc(O)c2)ccn1)c1ccc(Br)cc1 | -27.4% (active) |
| CCCCCCc1cc2cc(-c3nc4ccccc4[nH]3)c(=Nc3ccccc3C)oc2cc1O | -5.99% (active) |
| Nc1cc(F)ccc1NC(=O)c1ccc(NC(=O)C/C=C/c2cccnc2)cc1 | 40.1% (inactive) |
| O=[N+]([O-])c1ccc([I+]c2ccccc2)cc1 | -5.9% (active) |
| C1=CN2CC(c3ccccc3)=NNC2c2ccccc21 (stereo not given) | 82.5% (inactive) |
| COc1cc2c3c(n(CCCNC4CCCC4)c(=O)c2cc1OC)-c1cc2c(cc1C3=O)OCO2 | 70.9% (inactive) |
| CC(=O)OCC(=O)[C@@]1(O)CC[C@H]2[C@@H]3CC(=C(Br)Br)C4=CC(=O)CC[C@]4(C)[C@H]3C(=O)C[C@@]21C | 79.1% (inactive) |
| CN1C(=O)C(C(=O)/C=C/c2ccccc2C(=O)O)C(=O)N(C)C1=O | 102% (inactive) |
| NS(=O)(=O)c1ccc(Nc2nc3n[nH]c(Nc4ccccc4)c3c(=O)[nH]2)cc1 | 108% (inactive) |
| CCCCCCNC(=O)Oc1ccc(/C(=C(/CC)Cc2ccccc2)c2ccc(OCCCN(C)C)cc2)cc1 | 89.5% (inactive) |
| C=CCOC1=CC(=O)c2ccccc2C1=O | 29.2% (inactive) |
| Cc1cnc(C(=O)Nc2nc3ccc(S(=O)(=O)Nc4ccc(C(C)(C)C)cc4)cc3[nH]2)cn1 | -11.4% (active) |
| Cc1ccc(NC(=O)Nc2c(Cl)cccc2Cl)cn1 | 72.8% (inactive) |
| COc1cc(-c2nn(-c3ccc(NC(=O)c4cc(Cl)cc(Cl)c4)cc3)cc2-c2ccncc2)ccc1Cl | 89.2% (inactive) |
